Results on 88 compounds are retold here after PubChem BioAssay AID463173 (ICCB-Longwood Screening Facility, Harvard Medical School, 2010).

About 4,300 (8.3%) of roughly 52,000 compounds were called active. Shown is part of a subset that was picked to be rich in actives. Unmarked numbers belong to inactive results. No stated cut-off is given here; in the data, active means survival mostly below about 52% (no sharp cut-off); inactive means mostly above about 56%.

For the experiment, the system named is DeltatarO mutant. The experiment can be described thus: growth inhibition of S. aureus wild type versus tarO mutant, primary screen, teichoic acid synthesis inhibitors, RN4220, OD600 (AID 463173). The settings on record: OD600, 18 h, hits give low values, screened at 18.75 µg/mL (by protocol).
As to `CC(=O)N1CCCc2cc(S(=O)(=O)NCc3cccc(C)c3)ccc21`, the survival was 78%.

Turning to `CCn1c(=O)c2cc(C(=O)Nc3cc(F)ccc3F)sc2c2ccccc21`, the survival was 96%.

For the compound `N#CCNS(=O)(=O)c1ccccc1`, the survival is 97%.

On to `O=C(COc1ccc(F)cc1)Nc1cccc(OCc2cc(=O)n3ccccc3n2)c1`, for which the survival is 102%.

In the case of `Cc1ccc2c(=O)cc(C(=O)Nc3nnc(CC(C)C)s3)oc2c1C`, the survival is 61%.

In the case of `O=C(O)c1ccc(NC(=O)c2cc(S(=O)(=O)N3CCCCC3)c(Cl)cc2Cl)cc1`, the survival is 165%.

On to `COc1ccc(-c2cn3cccnc3n2)cc1NC(=O)Cc1ccccc1`, for which the survival is 82%.

Consider `Cc1ccc(CNC(=O)CN2C(=O)CSc3c2c(C)nn3-c2ccccc2)cc1`, for which the survival was 89%.

Turning to `CCOc1ccc(-n2c(SCC(=O)NCc3ccco3)nc3c([nH]c4ccccc43)c2=O)cc1`, the survival was 37% (active).

Regarding `O=C(CSc1c2c(nc3cc(Cl)ccc13)CCCC2)NCc1ccccc1Cl`, the survival is 75%.

With `Cc1nc2nc(CNC(=O)c3cccc(F)c3)nn2c(C)c1CCC(=O)Nc1cccc(Cl)c1`, the survival is 110%.

On to `Cc1ccc(S(=O)(=O)NCc2nc(-c3cccc(C)c3)no2)cc1`, for which the survival was 100%.

As to `CCc1ccccc1NC(=O)Cn1nnc2sc3c(c2c1=O)CCC(C(C)(C)C)C3` (stereo not drawn), the survival was 47% (active).

As to `Cc1cc(O)c(C(c2ccccc2Cl)N2CCCCC2)c(=O)n1Cc1ccco1` (stereo not drawn), the survival is 76%.

In the case of `O=C1CS/C(=N\N2CCOCC2)N1Cc1ccccc1`, the survival is 84%.

`Cc1cccc(NC(=O)Cn2c(=O)ccc3cc(S(=O)(=O)N4CCCC4)ccc32)c1C`: the survival is 105%.

For the compound `CC(=O)N1CCC(N(Cc2ccco2)C(=O)Nc2cccc(C)c2)CC1`, the survival was 130%.

As for `COc1ccccc1/C=C/c1nc(C#N)c(NC(C)c2ccccc2)o1` (stereo not drawn), the survival was 70%.

For the compound `Clc1ccc(-c2csc(=Nc3ccccc3)n2Cc2ccc3c(c2)OCO3)cc1`, the survival is 95%.

Regarding `O=C1NC2(CCCCC2)C(=O)N1c1ccc(Cl)cc1`, the survival is 109%.

`Cc1ccccc1CN1CCCN(CC(=O)Nc2c(C)cccc2C)S1(=O)=O`: the survival is 93%.

Turning to `O=C(Nc1nnc(S(=O)(=O)N2CCCCCC2)s1)c1ccc(Br)cc1`, the survival is 60%.

Consider `CCc1ccc(-n2c(=O)c3c4c(sc3n(CC(=O)N3CCC(C)CC3)c2=O)CCC4)cc1`, for which the survival is 83%.

Turning to `Cc1ccc(CCNC(=O)c2ccc(CS(=O)(=O)Cc3ccccc3F)o2)cc1`, the survival was 72%.

Regarding `CCOC(=O)c1cc(-c2ccccc2)n(-c2cccc(C(=O)Nc3cc(OC)cc(OC)c3)c2)c1C`, the survival was 81%.

For the compound `COc1ccccc1CNC(=O)c1ccc2c(c1)N(Cc1ccc(C)cc1)CCS2`, the survival is 83%.

`Cc1ccc(Cl)cc1NC(=O)NCc1cccn1Cc1ccc(F)cc1`: the survival was 104%.

With `COc1ccc(Cn2ccc3nc(C)c(C(=O)Nc4ccc(F)cc4)cc3c2=O)cc1`, the survival was 20% (active).

Consider `COc1ccc(NC(=O)CCc2nnc3n(Cc4ccc(C)cc4)c(=O)c4ccccc4n23)cc1`, for which the survival is 59%.

Turning to `CCOC(=O)N1c2ccccc2Sc2ccccc21`, the survival is 98%.

`Cc1ccc2occ(CC(=O)N(Cc3ccc(N(C)C)cc3)C3CCS(=O)(=O)C3)c2c1` (stereo not drawn): the survival was 74%.

With `Cc1ccc(C)c(N2CCN(C(=O)c3nn(C)c4c3CS(=O)(=O)c3ccccc3-4)CC2)c1`, the survival is 49% (active).

In the case of `O=C(Nc1c(-c2ccc(F)cc2)nc2ccccn12)c1ccccc1F`, the survival was 139%.

In the case of `CCCC(=O)N1CCCC(c2nc(-c3ccc(C(C)C)cc3)no2)C1` (stereo not drawn), the survival is 103%.

On to `Cc1cc(S(=O)(=O)Nc2cc3c(cc2N2CCOCC2)n(C)c(=O)c(=O)n3C)ccc1F`, for which the survival is 72%.

Regarding `CCOc1ccc2oc(=O)cc(CN3CCN(C(=O)c4cccc(F)c4)CC3)c2c1`, the survival is 31% (active).

On to `Cc1ccc(-c2nnc(SC(C)C)n2-c2ccccc2)cc1`, for which the survival was 100%.

In the case of `Cc1ccc(-n2c(=O)c3ccc(C(=O)NCc4ccco4)cc3n(Cc3ccccc3Cl)c2=O)cc1`, the survival is 99%.

Turning to `Cc1ccc(C(=O)N(Cc2ccco2)Cc2sccc2C)cc1`, the survival is 44%.

In the case of `CCC1SC(NC(=O)COc2ccc(OC)cc2)=NC1=O` (stereo not drawn), the survival is 104%.

`CC(C)c1ccc(OCC(=O)N(Cc2ccc(N(C)C)cc2)C2CCS(=O)(=O)C2)cc1` (stereo not drawn): the survival is 43% (active).

Turning to `Cc1ccc(N(CC(=O)Nc2ccc(C)c(F)c2)S(=O)(=O)c2c(C)n[nH]c2C)cc1`, the survival was 66%.

Consider `O=C(CSc1ncc(-c2ccc(F)cc2)n1Cc1ccco1)OC1CCCCC1`, for which the survival was 108%.

On to `CCCn1c(-c2ccc(F)cc2)cnc1SCC(=O)N1CCCCC1C` (stereo not drawn), for which the survival is 74%.

Take `CC(C(=O)O)N1CCCC1` (stereo not drawn): the survival is 94%.

Take `Cc1ccc(C(=O)N2CCC(c3c[nH]c4ccccc34)(c3c[nH]c4ccccc34)CC2)cc1`: the survival was 87%.

For the compound `CCOc1ccc(NC(=O)CCNS(=O)(=O)c2cccc3nsnc23)cc1`, the survival was 52%.

In the case of `Cc1cc(C)cc(Nc2cc(C(=O)NCc3ccccc3)c3ccccc3n2)c1`, the survival is 113%.

For the compound `O=C(O)CCCNc1ncnc2ccccc12`, the survival is 92%.

For the compound `CCCn1cc(S(=O)(=O)c2ccc(C)c(C)c2)c(=O)c2cc(F)c(N3CCC(C)CC3)cc21`, the survival was 67%.

Consider `COC(=O)c1cc2oc(C)cc2n1Cc1cc(C)ccc1C`, for which the survival was -9% (active).

Turning to `CCC1Oc2ccccc2N(CC(=O)NCc2ccc(C)cc2)C1=O` (stereo not drawn), the survival was 78%.

As to `CCOC(=O)c1ccc2c(c1)[C@@H]1C=CC[C@@H]1[C@H](c1cccc(OC)c1OC)N2`, the survival is -10% (active).

Turning to `CCN(c1ccccc1)S(=O)(=O)c1ccc(NC(=O)c2nc(SC)ncc2Cl)cc1`, the survival was 55%.

On to `COc1cc(Cl)c(C)cc1NC(=O)CCn1cnc2onc(-c3ccc(F)cc3)c2c1=O`, for which the survival is 77%.

On to `O=C(Nc1ccc(N2CCC(N3CCCCC3)CC2)c(C(=O)O)c1)c1ccccc1`, for which the survival was 96%.

Regarding `CC(C)c1ccc(OC(=O)c2cc(-c3ccc(Cl)cc3)on2)cc1`, the survival was 98%.

Take `CC(C)Oc1ccc(NC(=O)C2COc3ccccc3O2)cc1` (stereo not drawn): the survival is 103%.

As to `Clc1ccc(CCNc2nc3ccccc3c3nc(-c4ccccc4)nn23)cc1`, the survival is 29% (active).

As for `CCc1cc(C(=O)OC)c(NC(=O)CC2SC(=NC)N(C)C2=O)s1` (stereo not drawn), the survival is 106%.

For `COc1ccc(C2CC(=O)N(Cc3cccc(F)c3)c3ccccc3S2)cc1` (stereo not drawn), the survival is 47% (active).

As to `O=C(Cc1cccs1)NC1CC(=O)N(c2ccc(Cl)cc2)C1` (stereo not drawn), the survival was 67%.

In the case of `Cc1ccc(CN2C(=O)C(O)(c3c[nH]c4ccccc34)c3cc(Cl)ccc32)cc1` (stereo not drawn), the survival is -3% (active).

Take `Cc1ccccc1C(=O)N(Cc1nc(-c2ccc(Cl)cc2)no1)C(C)C`: the survival is 78%.

For the compound `COC(=O)c1cc2oc(C)cc2n1Cc1c(C)cc(C)cc1C`, the survival was 46%.

Regarding `O=C(CCCn1c(=O)c2cccn2c2cccnc21)NCc1ccccc1Br`, the survival was 130%.

In the case of `CCc1ccc(-n2nc(C)c3c(C(=O)Nc4cc(OC)cc(OC)c4)cc(C)nc32)cc1`, the survival was 102%.

In the case of `CCc1cc(C(=O)NCc2ccc(F)cc2)no1`, the survival was 53%.

Consider `CCCCN(CC)Cc1ccc(CNS(=O)(=O)c2cc3c(cc2Cl)NC(=O)CO3)o1`, for which the survival is 0% (active).

For `O=C(COc1ccccc1)Nc1sc2c(c1C(=O)Nc1ccccc1Cl)CCCCC2`, the survival is 56% (active).

For `COc1ccccc1CNC(=O)c1ccc(-c2nc(CS(=O)(=O)c3ccc(C)cc3)c(C)o2)cc1`, the survival was 73%.

Consider `Cc1ccc(C(C)C)c(OCC(=O)Nc2cccc(NC(=O)c3ccco3)c2)c1`, for which the survival is 10% (active).

With `Cc1ccc(C)c(N/C=C(\C#N)c2nc3ccccc3o2)c1`, the survival was 95%.

In the case of `Cc1ccc(N2CC(c3nnc(Cc4ccc(F)cc4)o3)CC2=O)cc1` (stereo not drawn), the survival is 24% (active).

For the compound `Fc1ccc(CNc2nc3c(-c4ccc(F)cc4)nnn3c3ccccc23)cc1`, the survival was 105%.

`CC1CCCN(c2nc3c(-c4ccc(Cl)cc4)nnn3c3ccccc23)C1` (stereo not drawn): the survival is 87%.

For the compound `N#Cc1c(-n2ncnc2-c2cccc(Cl)c2)sc2c1CCCCC2`, the survival is 61%.

`O=C(Cn1c(SCCOc2ccccc2Cl)nc2ccccc21)N1CCCCC1`: the survival was 34% (active).

As to `CCn1c(C(=O)N2CCC(C(=O)N3CCN(c4cc(C)ccc4C)CC3)CC2)cc2sccc21`, the survival is 51%.

For the compound `Cc1ccc(-n2c(SCC(=O)NCc3ccccc3)nc3n[nH]c(C)c3c2=N)cc1Cl`, the survival was -5% (active).

In the case of `c1ccc(C2SCCN2c2ccccc2)cc1` (stereo not drawn), the survival was 97%.

With `Cc1cccc(N2CCN(C(=O)Cn3ncc4c3-c3ccccc3OC4)CC2)c1C`, the survival is 77%.

With `COc1ccccc1NC(=O)CSc1oc(-c2ccccc2)nc1S(=O)(=O)c1ccccc1`, the survival was 145%.

As to `COc1ccc(CCNC(=O)c2ccc3c(c2)CCN3S(=O)(=O)c2ccc(Cl)cc2)cc1`, the survival is 50%.

On to `CCOc1cc(C(Nc2cc(C)ccn2)c2ccc3cccnc3c2O)ccc1OC` (stereo not drawn), for which the survival was 146%.

Consider `CC1CCC2(CC1)Nc1ccccc1S2` (stereo not drawn), for which the survival was 105%.

Consider `COc1ccc(NC(=O)c2ccc(-c3nc(CSc4ccccc4)c(C)o3)cc2)cc1OC`, for which the survival is 84%.

For the compound `CCCCCn1c(=O)[nH]c2cc(C(=O)NCc3ccc(Cl)cc3)ccc2c1=O`, the survival was 71%.
